An excerpt weighted towards active compounds, which were near 21% of everything screened.
Sm TGR block = qHTS Assay for the Inhibitors of Schistosoma Mansoni Peroxiredoxins. Schistosoma mansoni thioredoxin glutathione reductase (TGR), Q962Y6. purified TGR, DTNB reduction, TNB absorbance 405 nm. Potency, µM (titrated, usually from 114 µM), inactives show top-dose activity change, negative = inhibition, actives largely listed as inhibitors. 360,000 tested, 3% active. AID 485364, 2010; also: potency is read from the fitted curve at half-maximal effect; % is scaled to controls: 0 for no effect and ±100 for the full control effect; nearly all actives have a fitted effect of over 60% in size
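First, TGR (20 nM dispensed) and NADPH were mixed with compound. Second, a 15 min room-temperature incubation followed. Third, further NADPH and then DTNB were added to start the reaction. Finally, TNB absorbance was monitored kinetically.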
Shiga inhibitor = A qHTS for Small Molecule Inhibitors of Shiga Toxin | Vero cells, Shiga toxin protein synthesis inhibition reporter | inhibition, % at 38.7 µM | 290,000 tested, 9.2% active; in the data active = inhibition mostly above about 28%, no sharp cut-off; inactive = mostly below about 43%; also: 0% is about no effect
Pf growth 96h = Primary qHTS for delayed death inhibitors of the malarial parasite plastid, 96 hour incubation. P. falciparum luciferase reporter growth, 96 h. Potency, µM (highest dose often 28.7 µM), for the others: at the highest dose activity change, negative = inhibition, usual class: inhibitors. 320,000 tested, 6.9% active. AID 504834, 2011; also: potency is read from the fitted curve at half-maximal effect; % is scaled to controls: 0 for no effect and ±100 for the full control effect
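Parasite growth measured via integrated firefly luciferase reporter in P. falciparum. Infected erythrocytes at 2% hematocrit, 0.05% parasitemia final were treated 96 hours at 37 C under 5% CO2, and luminescence was read.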
Pf growth 48h = Primary qHTS for delayed death inhibitors of the malarial parasite plastid, 48 hour incubation; AID 504832, 2011; P. falciparum luciferase growth in erythrocytes, 48 h; Potency, µM (titrated, usually from 28.7 µM), inactives show top-dose activity change, negative = inhibition, most hits filed as inhibitors; 310,000 tested, 5.9% active; also: potency is read from the fitted curve at half-maximal effect; % is scaled to controls: 0 for no effect and ±100 for the full control effect
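Luciferase-expressing parasites in RBCs, 2% Hct / 0.1% parasitemia final; RPMI 1640 + 0.5% Albumax; 37 C, 5% CO2, one generation; luminescence read-out, lower signal = inhibition.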
NS1 inh = qHTS Assay for Inhibitors of Influenza NS1 Protein Function. Potency, µM (doses to about 46.1 µM), inactives show at the highest dose activity, positive = more growth. 270,000 tested, 0.4% active; calls by dose curve; also: potency is read from the fitted curve at half-maximal effect; actives are rising curves; nearly all actives have a fitted effect of over 50% in size
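Recovery from NS1-induced slow growth read by OD600 in budding yeast switched to galactose assay medium (pH 6.0, -URA) at 1:100 dilution. Compound 23 nl per well; the matching strain lacking NS1 serves as control.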
CHX counter = Cycloheximide Counterscreen for Small Molecule Inhibitors of Shiga Toxin | cell reporter, cycloheximide protein synthesis inhibition counterscreen | max response, % | 300,000 tested, 12% active | AID 2314, 2010; in the data active = max response mostly above about 13%, no sharp cut-off; inactive = mostly below about 14%; also: read at 38.3 µM for the half of the compounds with a filed dose; 0% is about no effect
* marks the source's active call; other numbers are inactive results; ? = inconclusive; . = no result shown; [ ] = remark or other dose. Unless noted, calls follow the shape of the dose curve; as a rule, active = well fitted curve in the direction sought with a large enough effect; inconclusive = small, poorly fitted or top-dose-only effect, or another doubt; inactive = no such curve, though single readings can be large; an effect the other way counts as inactive or inconclusive.

SMILES	Sm TGR block	Shiga inhibitor	Pf growth 96h	Pf growth 48h	NS1 inh	CHX counter
OC(CNCc1ccc(F)cc1)(c1ccc(F)cc1)c1ccc(F)cc1	0.8%	-7.0	13.1µM*	?	3.4%	-3.3
COc1ccc(OC)c(N/C=C2/CCCCC2=O)c1	-17.7%	35.8	23.1%	-6.6%	-32.0%	5.4
COc1cc(OC)c(OC)cc1CN1CCCC(C(=O)c2ccccc2SC)C1 (stereo unspecified)	-8.2%	27.0	3.7µM*	-7.3%	-2.2%	-2.3
COc1ccc(CC(NC(C)=O)C(=O)NC2CCN(c3c(Cc4ccccc4)c(C)nc4ncnn34)CC2)cc1OC (stereo unspecified)	-7.9%	11.9	?	11.7µM*	-14.8%	-0.4
COc1cccc(C(=O)Nc2nc(-c3ccccc3)c(-c3ccccc3)o2)c1	1.0%	13.3	-28.6%	-23.6%	-12.9%	10.2
CCn1nnnc1NCc1cccn1C	50.1µM*	14.1	.	6.7%	19.1%	1.2
O=C(NCCOc1ccccc1)C(=O)c1c[nH]c2ccccc12	9.4%	43.6	30.5%	40.5%	-7.0%	20.4*
CCOC(=O)c1ccc(NC(=O)Nc2c[nH]c(=O)[nH]c2=O)cc1	-12.2%	.	.	.	.	.
CCCC(=O)NC(c1ccco1)c1c(O)ccc2ccccc12 (stereo unspecified)	-0.3%	-15.5	?	?	-16.9%	7.2
Cc1coc2cc3oc(=O)c(CCC(=O)NCC(=O)O)c(C)c3cc12	-0.5%	-12.4	18.3%	20.9%	2.0%	-2.1
O=c1c(Cl)c(NS(=O)(=O)c2ccccc2)cnn1-c1ccccc1	0.0%	14.4	10.5%	-3.2%	1.4%	1.0
CCCC(=O)OCCNc1cc(SCCC(=O)OC)c2nonc2c1[N+](=O)[O-]	3.55µM*	16.6	30.0%	-6.5%	-23.3%	3.4
O=C(Nc1ccc(Br)cc1)C1CC(c2c(F)cccc2Cl)=NO1 (stereo unspecified)	2.1%	15.6	66.7%	46.1%	-30.1%	12.5*
O=C(COc1ccccc1)Nc1ccc(S(=O)(=O)Nc2ccccn2)cc1	13.8%	7.4	1.4%	-23.7%	-9.7%	-1.4
O=C(NNC(=O)c1ccccc1Br)c1ccccc1Cl	0.0%	22.6	?	15.4%	.	18.7*
CCn1c(SCC(=O)Nc2ccc(OC)cc2)nc2nc3c(cc2c1=O)COC(C)(C)C3	4.6%	-6.8	?	?	-1.3%	0.6
COCCn1c(C)cc(O)c(C(=O)Nc2cccc(Cl)c2)c1=O	3.7%	-6.2	?	-17.5%	-19.9%	-10.9
Fc1ccc(NC(=S)NC2CC3CCCC(C2)N3Cc2cccs2)cc1 (stereo unspecified)	3.7%[57.1 µM]	-29.8	1.6%	?	4.3%	-3.7
CCc1ccc(C(=O)Nc2ccc3c(c2)n(C)c(=O)n3C)cc1	-28.3%	.	?	1.6%	-6.1%	12.0*
CC(C)(C)Nc1nc2ccc([N+](=O)[O-])cc2o1	6.2%	34.8	28.5%	29.5%	-4.6%	18.7*
CCOc1cc(C(=O)NC2=NCCS2)cc(OCC)c1OCC	5.2%	25.5	33.1%	0.9%	.	22.3
Cn1ncc([N+](=O)[O-])c1C(=O)Nc1ccc(C2CCCCC2)cc1	8.3%	59.0	?	12.2%	.	26.1*
CC(=O)c1cccc(NC(=O)Nc2cccnc2)c1	-2.6%	-1.8	.	-6.5%	1.9%	-2.9
CCOC(=O)C1(S(=O)(=O)c2ccc(Cl)cc2)CCN(Cc2ccc(C)cc2)CC1	14.5%	-9.2	?	?	-8.8%	-2.3
COc1ccc(C(=O)NCCn2cc(SCC(=O)Nc3cc(C)on3)c3ccccc32)cc1OC	-23.2%	-23.2	-22.2%	-25.6%	1.9%	-2.7
SMILES	Sm TGR block	Shiga inhibitor	Pf growth 96h	Pf growth 48h	NS1 inh	CHX counter
COC(=O)c1ccc2c(C)c(C(C)(C)O)[nH]c2c1	-1.7%	36.7	78.5%	19.1%	-22.1%	14.5*
COCCNC(=O)c1ccc2c(c1)ncn2-c1cc(C)ccc1OC	11.3%	.	.	.	.	.
CC(=O)c1ccc(-n2nnnc2SCC(=O)NC2CCCCC2)cc1	-6.0%	22.9	12.7%	-6.6%	4.9%	-5.2
COc1ccc(-n2c(C)c(C)c3c(NCCCO)ncnc32)cc1	-5.8%	71.3*	9.0%	16.5%	0.8%	43.3*
Brc1ccc(-c2nnc3ccc(N4CCN(c5ccccc5)CC4)nn23)cc1	0.4%	0.8	11.7µM*	?	-13.4%	-1.3
Cc1cc(C)c(C)c(S(=O)(=O)N2CCN(C(=O)c3ccccn3)CC2)c1C	-0.7%	.	-16.1%	-27.8%	.	.
CCc1nnc(NC(=O)[C@@H](NC(=O)c2cccc(S(=O)(=O)N(CC)CC)c2)C(C)C)s1	-0.6%	-19.4	.	1.65µM*	11.5%	4.8
CCOc1cc(C)c(-c2onc(C(F)(F)F)c2-c2csc(C)n2)c(O)c1	13.9%	11.8	1.85µM*	1.65µM*	-118.3%	-4.7
COc1ccc(CNC(=O)Cn2ccc3cc(S(=O)(=O)N4CCCC4)ccc32)cc1OC	-1.6%	-16.3	?	-7.4%	16.8%	-2.1
Nn1cnc2scc(-c3ccco3)c2c1=O	35.5µM*	-5.9	22.8%	28.0%	-14.9%	-3.0
O=C(CSc1nnc(-c2ccccc2Cl)n1Cc1ccco1)Nc1ccc2c(c1)OCCO2	-14.0%	4.1	.	?	-7.8%	12.6*
O=C(O)CCn1ccc2cc(S(=O)(=O)N3CCCCC3)ccc21	-5.8%	.	.	.	.	.
Cc1ccc(NC(=O)Cn2c(=O)c3cccn3c3ccccc32)c(C)c1	-1.5%	-2.9	?	?	-1.7%	-1.5
COc1ccc2c(c1)SCC(=O)N2C	-7.6%	51.0	-4.6%	1.1%	18.6%	-3.2
CCN(Cc1cn2cccnc2n1)C1CCCCC1	-3.3%	12.6	27.6%	-3.0%	.	-4.1
CCC(=O)Nc1ccc(S(=O)(=O)Nc2c(C)nc3nc[nH]n3c2=O)cc1	0.1%	3.4	10.4µM*	-6.1%	-14.3%	-9.8
CCC(CC)C(=O)Nc1ccc(C(=O)c2ccccc2)cc1	6.0%	49.9*	42.9%	42.3%	-22.1%	17.7*
COCCN1CCN(C(=O)C2CCC(=O)N(Cc3ccccc3OC)C2)CC1 (stereo unspecified)	-20.3%	25.5	?	2.2%	9.2%	-6.2
C/C(=N\Nc1ccc(Cl)cc1)c1ccccn1	-31.4%	74.3*	169.1%	.	-52.6%	23.2*
CC(C)CC1NC(=O)N(CC(=O)Nc2ccc3c(c2)CCC3)C1=O (stereo unspecified)	-5.7%	-9.2	20.8%	-10.8%	.	9.3
Cc1ccc(NC(=O)CCn2nnc3ccccc32)cc1	.	79.3*	14.1%	50.3%	-2.6%	24.7*
O=C(Nc1ccc(N2CCN(C(=O)c3cccs3)CC2)cc1)c1ccc(Br)o1	-11.4%	.	?	11.7µM*	.	.
NS(=O)(=O)c1ccc(-c2ccc(C=C3C(=O)c4ccccc4C3=O)o2)cc1	-17.6%	5.3	-15.9%	-2.4%	-3.7%	-1.1

Compound activity (PubChem)
